# Measured values as given in PubChem BioAssay AID1259240 (Keith Lab, Institute of Cancer Science, University of …, 2017).
# Activity calls are given as the source filed them. No stated cut-off is given here; in the data, active means fold change mostly below about -2 (no sharp cut-off); inactive means mostly above about -1.8.
# Assay: TERT promoter activity modulators, primary screen, cell-based, luciferase reporter, human (AID 1259240)
# Conditions: A2780 TERT promoter luciferase reporter, 16 h; at 20 µM, fold versus average of vehicle-only wells
row,Structure (SMILES),fold change
1,Fc1ccc(Nc2nnc(Cc3ccncc3)c3ccccc23)cc1,-1.37 (inactive)
2,O=c1oc2cc(O)ccc2cc1S(=O)(=O)c1ccc(Cl)cc1,-2.04 (active)
3,Cc1nc(SCC(=O)Nc2cc(C)on2)c2c(=O)n(C)c(=O)n(C)c2n1,-1.1 (inactive)
4,OCCn1c(-c2ccc(Br)cc2)cn2c3ccccc3nc12,-1.06 (inactive)
5,Cc1cc(C)cc(NC(=O)CC(C)CC2=NS(=O)(=O)c3ccccc3N2)c1 (centres undefined),-1.03 (inactive)
6,CCc1ccc(C2C3=C(CC(C)(C)CC3=O)NC3=C2C(=O)c2ccccc23)cc1 (centres undefined),-2.26 (active)
7,CCc1ccc2nc(Nc3nccc(C)n3)nc(C)c2c1,1.83 (inactive)
8,CCS(=O)(=O)Nc1cccc(C2=NN(S(C)(=O)=O)C(c3cccs3)C2)c1 (centres undefined),-1.32 (inactive)
9,O=C(NC1CCCCC1)C(=O)c1c(-c2ccccc2)cc2ccccn12,1.24 (inactive)
10,COc1ccc2nc(C)c(C(=O)OCCN(C)C)cc2c1,1.5 (inactive)
11,COC(=O)c1ccc(-c2nn(C)c(=O)c3ccccc23)cc1,-1.09 (inactive)
12,CCOC(=O)c1nn(-c2ccc(F)cc2)c(=O)c2c(NC(=O)CCCl)scc12,-3.04 (active)
13,CC(Sc1nc(-c2ccco2)nc2c1c(=O)n(C)c(=O)n2C)C(=O)O (centres undefined),1.38 (inactive)
14,CC1CCCC(NC(=O)CN(C)S(=O)(=O)c2ccc3c(c2)CCC(=O)N3)C1C (centres undefined),-1.68 (inactive)
15,Cc1ccc(Cl)cc1N1C(=O)Nc2ccccc2N1O,-1.07 (inactive)
16,N#Cc1cn(CC(=O)NCCc2c[nH]c3ccccc23)c2ccccc12,-1.14 (inactive)
17,Cc1oc2cc(OC(=O)N3CCOCC3)ccc2c(=O)c1Oc1ccccc1Br,-1.46 (inactive)
18,CN(CC(=O)Nc1nccs1)S(=O)(=O)c1ccc2c(c1)n(C)c(=O)c(=O)n2C,1.27 (inactive)
19,CCOC(=O)N1CCN(c2c(NC3CCCCCC3)c(=O)c2=O)CC1,-1.07 (inactive)
20,CCOC(=O)N1CCC(Nc2c(N3CCN(c4ccccc4F)CC3)c(=O)c2=O)CC1,-1.13 (inactive)

row,Structure (SMILES),fold change
1,Cc1cc(=O)n2[nH]c(NC(=O)c3cccs3)nc2n1,-1.29 (inactive)
2,COc1ccccc1N1CCN(S(=O)(=O)c2cccc3cccnc23)CC1,-1.29 (inactive)
3,Cc1ccc(-c2cc(N)n(S(=O)(=O)c3cccc([N+](=O)[O-])c3)n2)cc1,1.05 (inactive)
4,Clc1ccc(CNc2ccc3nncn3n2)cc1,-1.3 (inactive)
5,CC1CCC(NC(=O)C(=O)Nc2ccc3nc4n(c(=O)c3c2)CCCCC4)CC1 (centres undefined),1 (inactive)
6,Cc1cccc(-c2nc3s/c(=C4\C(=O)N(C)c5ccccc54)c(=O)n3n2)c1,-1.34 (inactive)
7,CCN(CC)CCNc1nc2c(c(=O)[nH]c(=O)n2C)n1Cc1ccccc1Cl,-1.23 (inactive)
8,C=CCN1C(=O)/C(=c2\sc3nc(-c4ccccc4OC)nn3c2=O)c2cc(Br)ccc21,1.17 (inactive)
9,C=CCn1c(NCCN(CC)CC)nc2c1c(=O)[nH]c(=O)n2C,1.22 (inactive)
10,Nc1ccc(-c2nc3cc(N)c(Cl)cc3[nH]2)cc1,-4.84 (active)
11,COc1cc(OC)c(NC(=O)Nc2cc3sccc3n2C)cc1Cl,1.13 (inactive)
12,CCOC(=O)c1cc2cc(Cl)ccc2oc1=O,1.32 (inactive)
13,O=C(NCCc1c[nH]c2ccccc12)C1CCN(c2ccc(N3CCOCC3)nn2)CC1,-1.29 (inactive)
14,CS(=O)(=O)Nc1ccc(Cl)c2cccnc12,-2.8 (active)
15,CCOC(=O)Cc1csc(NC(=O)Nc2cccs2)n1,1.33 (inactive)
16,CCCNc1c(NC2CCN(C(=O)OCC)CC2)c(=O)c1=O,-1.23 (inactive)
17,Cc1ccc2c(C)nc(NC3=NCN(C4CCCC4)CN3)nc2c1,-2 (inactive)
18,O=C(CSc1nnc2c(n1)[nH]c1ccccc12)c1ccc(Br)cc1,1.22 (inactive)
19,COCCn1c(SCC(=O)Nc2cc(C)on2)nc2c(c1=O)SC(C)C2 (centres undefined),-1.21 (inactive)
